{
  "source": "PubChem BioAssay (NCI)",
  "key": {"[1]": {"test": "NCI Yeast Anticancer Drug Screen. Data for the wt1 strain (AID 149);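 also: 0% = growth of vehicle-treated wt1 cultures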", "conditions": "S. cerevisiae wt1 strain (SPY 50644) growth inhibition, stronger effect = higher value", "how_it_was_run": "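Growth inhibition read against vehicle controls after compound exposure of the wt1 yeast strain.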"}, "[2]": {"test": "NCI Yeast Anticancer Drug Screen. Data for the rad50EPP+ strain (AID 151);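 also: 0% = growth of vehicle-treated control cultures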", "conditions": "S. cerevisiae rad50 mutant strain, stronger effect = higher value", "how_it_was_run": "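Measured: growth inhibition of rad50EPP+ yeast. Reference: vehicle-treated controls. Screen uses strains with defined genetic alterations in DNA damage repair or cell cycle control.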"}, "[3]": {"test": "NCI Yeast Anticancer Drug Screen. Data for the mgt1 strain (AID 153)", "conditions": "S. cerevisiae mgt1 mutant growth inhibition, stronger effect = higher value", "how_it_was_run": "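Compounds were applied to mgt1 mutant yeast, and growth was then compared against vehicle-treated control cultures to give percent inhibition.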"}, "[4]": {"test": "NCI Yeast Anticancer Drug Screen. Data for the rad50 strain (AID 155);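 also: 0% = growth of vehicle-only cultures of the same strain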", "conditions": "S. cerevisiae rad50 strain growth inhibition, stronger effect = higher value", "how_it_was_run": "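Readout: growth inhibition relative to vehicle-treated cultures. Compound exposure was carried out in a genetically defined yeast strain deficient in DNA damage repair.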"}, "[5]": {"test": "NCI Yeast Anticancer Drug Screen. Data for the mec2-1 strain (AID 157)", "conditions": "S. cerevisiae mec2-1 strain, stronger effect = higher value", "how_it_was_run": "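Compounds were applied to mec2-1 yeast cells. Their growth was then compared with that of vehicle-treated cultures to give growth inhibition.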"}, "[6]": {"test": "NCI Yeast Anticancer Drug Screen. Data for the rad14 strain (AID 159);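 also: 0% = growth of vehicle-treated control cultures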", "conditions": "S. cerevisiae rad14 strain growth inhibition, stronger effect = higher value", "how_it_was_run": "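Growth inhibition vs vehicle controls; genetically altered yeast strain (DNA damage repair defect) treated with test compounds.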"}, "[7]": {"test": "NCI Yeast Anticancer Drug Screen. Data for the sgs1 mgt1 strain (AID 161);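 also: 0% = growth of cultures given vehicle only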", "conditions": "S. cerevisiae sgs1 mgt1 strain, stronger effect = higher value", "how_it_was_run": "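Compounds are added to genetically altered yeast, and growth is compared with cultures given vehicle alone to give percent inhibition.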"}, "[8]": {"test": "NCI Yeast Anticancer Drug Screen. Data for the CLN2oe strain (AID 163);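 also: 0% = growth of vehicle-only control cultures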", "conditions": "S. cerevisiae CLN2oe strain, stronger effect = higher value", "how_it_was_run": "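Cells of an engineered yeast line with disturbed cell-cycle regulation are treated with compound. Inhibition of growth is then calculated relative to the vehicle-treated reference.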"}, "[9]": {"test": "NCI Yeast Anticancer Drug Screen. Data for the cln2 rad14 strain (AID 165);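 also: 0% = growth equal to vehicle treated cultures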", "conditions": "S. cerevisiae cln2 rad14 strain, stronger effect = higher value", "how_it_was_run": "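Strain: cln2 rad14 yeast, altered in cell cycle control and DNA damage repair. Read-out: growth inhibition vs vehicle.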"}, "[10]": {"test": "NCI Yeast Anticancer Drug Screen. Data for the bub3 strain (AID 167)", "conditions": "S. cerevisiae bub3 mutant strain, stronger effect = higher value", "how_it_was_run": "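Readout: yeast growth inhibition, expressed relative to vehicle-only wells. The test organism is a mutant strain from a panel with lesions in DNA repair or checkpoint genes.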"}, "[11]": {"test": "NCI Yeast Anticancer Drug Screen. Data for the wt2 strain (AID 169);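 also: 0% = growth of vehicle-treated yeast cultures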", "conditions": "S. cerevisiae wt2 strain growth inhibition, stronger effect = higher value", "how_it_was_run": "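Growth of compound-treated yeast is measured and expressed as inhibition relative to vehicle-only controls.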"}, "[12]": {"test": "NCI Yeast Anticancer Drug Screen. Data for the mlh1 strain (AID 171);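 also: 0% = growth of vehicle-treated control cultures of the same strain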", "conditions": "S. cerevisiae mlh1 strain growth inhibition, stronger effect = higher value", "how_it_was_run": "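Test agents were incubated with yeast bearing a defined DNA damage repair or cell cycle control alteration; values are growth inhibition normalised to vehicle-treated cultures.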"}, "[13]": {"test": "NCI Yeast Anticancer Drug Screen. Data for the mlh1 rad18 strain (AID 175)", "conditions": "S. cerevisiae mlh1 rad18 strain growth inhibition, stronger effect = higher value", "how_it_was_run": "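A repair-deficient yeast strain is exposed to test compound, and growth is scored relative to vehicle-treated controls.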"}, "[14]": {"test": "NCI Yeast Anticancer Drug Screen. Data for the rad18 strain (AID 177)", "conditions": "S. cerevisiae rad18 mutant growth inhibition, stronger effect = higher value", "how_it_was_run": "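DNA-repair-defective yeast; compound treatment; growth inhibition scored against vehicle.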"}, "[15]": {"conditions": "at 5.0 µM (retest, dose inferred, filed as 0.5)"}, "[16]": {"conditions": "at 50.0 µM (retest, dose inferred, filed as 5.0)"}},
  "note": "About 79,000 compounds went through this panel and 15% of them were active in at least one assay; those are over-represented in the sample as a whole. A number with no mark means an inactive call. Activity calls are given as the source filed them. Rule as the data show it: active = growth inhibition above about 70%; inactive = the rest.",
  "data": [
    {"compound": "CCCCOc1ccc2nc(C)cc(N=[N+]=[N-])c2c1", "values": [
      {"measurement": "growth inhibition", "setting": "[1]; at 1.2 µM", "result": 11, "unit": "%"},
      {"measurement": "growth inhibition", "setting": "[1]; at 3.7 µM", "result": 10, "unit": "%"},
      {"measurement": "growth inhibition", "setting": "[1]; at 11.0 µM", "result": 11, "unit": "%"},
      {"measurement": "growth inhibition", "setting": "[1]; at 33.0 µM", "result": 15, "unit": "%"},
      {"measurement": "growth inhibition", "setting": "[1]; at 100.0 µM", "result": 69, "unit": "%"},
      {"measurement": "growth inhibition", "setting": "[2]; at 1.2 µM", "result": -1, "unit": "%"},
      {"measurement": "growth inhibition", "setting": "[2]; at 3.7 µM", "result": -3, "unit": "%"},
      {"measurement": "growth inhibition", "setting": "[2]; at 11.0 µM", "result": 0, "unit": "%"},
      {"measurement": "growth inhibition", "setting": "[2]; at 33.0 µM", "result": 10, "unit": "%"},
      {"measurement": "growth inhibition", "setting": "[2]; at 100.0 µM", "result": 45, "unit": "%"},
      {"measurement": "growth inhibition", "setting": "[3]; at 1.2 µM", "result": 6, "unit": "%"},
      {"measurement": "growth inhibition", "setting": "[3]; at 3.7 µM", "result": 7, "unit": "%"},
      {"measurement": "growth inhibition", "setting": "[3]; at 11.0 µM", "result": 12, "unit": "%"},
      {"measurement": "growth inhibition", "setting": "[3]; at 33.0 µM", "result": 32, "unit": "%"},
      {"measurement": "growth inhibition", "setting": "[3]; at 100.0 µM", "result": "90% (active)"},
      {"measurement": "growth inhibition", "setting": "[4]; at 1.2 µM", "result": 4, "unit": "%"},
      {"measurement": "growth inhibition", "setting": "[4]; at 3.7 µM", "result": -4, "unit": "%"},
      {"measurement": "growth inhibition", "setting": "[4]; [15]", "result": 19, "unit": "%"},
      {"measurement": "growth inhibition", "setting": "[4]; at 11.0 µM", "result": -1, "unit": "%"},
      {"measurement": "growth inhibition", "setting": "[4]; at 33.0 µM", "result": 33, "unit": "%"},
      {"measurement": "growth inhibition", "setting": "[4]; [16]", "result": 49, "unit": "%"},
      {"measurement": "growth inhibition", "setting": "[4]; at 50.0 µM", "result": 19.7, "unit": "%"},
      {"measurement": "growth inhibition", "setting": "[4]; at 100.0 µM", "result": "92% (active)"},
      {"measurement": "growth inhibition", "setting": "[5]; at 1.2 µM", "result": 11, "unit": "%"},
      {"measurement": "growth inhibition", "setting": "[5]; at 3.7 µM", "result": 8, "unit": "%"},
      {"measurement": "growth inhibition", "setting": "[5]; [15]", "result": 7, "unit": "%"},
      {"measurement": "growth inhibition", "setting": "[5]; at 11.0 µM", "result": 14, "unit": "%"},
      {"measurement": "growth inhibition", "setting": "[5]; at 33.0 µM", "result": 28, "unit": "%"},
      {"measurement": "growth inhibition", "setting": "[5]; [16]", "result": -1, "unit": "%"},
      {"measurement": "growth inhibition", "setting": "[5]; at 50.0 µM", "result": 23.8, "unit": "%"},
      {"measurement": "growth inhibition", "setting": "[5]; at 100.0 µM", "result": "79% (active)"},
      {"measurement": "growth inhibition", "setting": "[6]; at 1.2 µM", "result": 7, "unit": "%"},
      {"measurement": "growth inhibition", "setting": "[6]; at 3.7 µM", "result": 5, "unit": "%"},
      {"measurement": "growth inhibition", "setting": "[6]; at 11.0 µM", "result": 11, "unit": "%"},
      {"measurement": "growth inhibition", "setting": "[6]; at 33.0 µM", "result": 48, "unit": "%"},
      {"measurement": "growth inhibition", "setting": "[6]; at 100.0 µM", "result": "98% (active)"},
      {"measurement": "growth inhibition", "setting": "[7]; [15]", "result": 12, "unit": "%"},
      {"measurement": "growth inhibition", "setting": "[7]; [16]", "result": -13, "unit": "%"},
      {"measurement": "growth inhibition", "setting": "[7]; at 50.0 µM", "result": "91.2% (active)"},
      {"measurement": "growth inhibition", "setting": "[8]; at 1.2 µM", "result": 7, "unit": "%"},
      {"measurement": "growth inhibition", "setting": "[8]; at 3.7 µM", "result": 6, "unit": "%"},
      {"measurement": "growth inhibition", "setting": "[8]; at 11.0 µM", "result": 12, "unit": "%"},
      {"measurement": "growth inhibition", "setting": "[8]; at 33.0 µM", "result": 28, "unit": "%"},
      {"measurement": "growth inhibition", "setting": "[8]; at 100.0 µM", "result": 64, "unit": "%"},
      {"measurement": "growth inhibition", "setting": "[9]; [15]", "result": 6, "unit": "%"},
      {"measurement": "growth inhibition", "setting": "[9]; [16]", "result": "70% (active)"},
      {"measurement": "growth inhibition", "setting": "[9]; at 50.0 µM", "result": 40.8, "unit": "%"},
      {"measurement": "growth inhibition", "setting": "[10]; at 1.2 µM", "result": 11, "unit": "%"},
      {"measurement": "growth inhibition", "setting": "[10]; at 3.7 µM", "result": 9, "unit": "%"},
      {"measurement": "growth inhibition", "setting": "[10]; [15]", "result": 5, "unit": "%"},
      {"measurement": "growth inhibition", "setting": "[10]; at 11.0 µM", "result": 12, "unit": "%"},
      {"measurement": "growth inhibition", "setting": "[10]; at 33.0 µM", "result": 31, "unit": "%"},
      {"measurement": "growth inhibition", "setting": "[10]; [16]", "result": 33, "unit": "%"},
      {"measurement": "growth inhibition", "setting": "[10]; at 50.0 µM", "result": 37, "unit": "%"},
      {"measurement": "growth inhibition", "setting": "[10]; at 100.0 µM", "result": "87% (active)"},
      {"measurement": "growth inhibition", "setting": "[11]; at 1.2 µM", "result": 7, "unit": "%"},
      {"measurement": "growth inhibition", "setting": "[11]; at 3.7 µM", "result": 6, "unit": "%"},
      {"measurement": "growth inhibition", "setting": "[11]; at 11.0 µM", "result": 10, "unit": "%"},
      {"measurement": "growth inhibition", "setting": "[11]; at 33.0 µM", "result": 33, "unit": "%"},
      {"measurement": "growth inhibition", "setting": "[11]; at 100.0 µM", "result": "93% (active)"},
      {"measurement": "growth inhibition", "setting": "[12]; at 1.2 µM", "result": 7, "unit": "%"},
      {"measurement": "growth inhibition", "setting": "[12]; at 3.7 µM", "result": 10, "unit": "%"},
      {"measurement": "growth inhibition", "setting": "[12]; at 11.0 µM", "result": 13, "unit": "%"},
      {"measurement": "growth inhibition", "setting": "[12]; at 33.0 µM", "result": 38, "unit": "%"},
      {"measurement": "growth inhibition", "setting": "[12]; at 100.0 µM", "result": "97% (active)"},
      {"measurement": "growth inhibition", "setting": "[13]; [15]", "result": 8, "unit": "%"},
      {"measurement": "growth inhibition", "setting": "[13]; [16]", "result": "93% (active)"},
      {"measurement": "growth inhibition", "setting": "[13]; at 50.0 µM", "result": "74.2% (active)"},
      {"measurement": "growth inhibition", "setting": "[14]; at 1.2 µM", "result": 16, "unit": "%"},
      {"measurement": "growth inhibition", "setting": "[14]; at 3.7 µM", "result": 19, "unit": "%"},
      {"measurement": "growth inhibition", "setting": "[14]; at 11.0 µM", "result": 23, "unit": "%"},
      {"measurement": "growth inhibition", "setting": "[14]; at 33.0 µM", "result": 51, "unit": "%"},
      {"measurement": "growth inhibition", "setting": "[14]; at 100.0 µM", "result": "96% (active)"}
    ]}
  ]
}
